Assay results from PubChem BioAssay (Tox21).
Inconclusive results are not listed. The source made the active and inactive calls. Calls follow the shape of the dose curve; as a rule, active = well fitted curve in the direction sought with a large enough effect in the repeat runs; inconclusive = weak or mixed curves; inactive = no such curve, though single readings can be large; an effect the other way counts as inactive or inconclusive.

Experiments:
[1] = qHTS RealTime-Glo MT Cell Viability Assay in HEK293 cells - 16 hour (AID 1224872); also: nearly all actives have a fitted effect of over 50% in size
Summary of the method: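 Assay medium contained NanoLuc luciferase plus cell-permeant prosubstrate, added with HEK293 cells at 600 cells/well. After 5 h at 37 C/5% CO2 compounds were added; plates stayed at 37 C for 40 h with serial luminescence reads.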

[2] = qHTS RealTime-Glo MT Cell Viability Assay in HEK293 cells - 40 hour (AID 1224874); conditions: RealTime-Glo luminescence; max response: active compounds read low; also: nearly all actives have a fitted effect of over 50% in size
Summary of the method: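 Tox21 screen in HEK293 using RealTime-Glo MT chemistry, with cells and reagent co-dispensed. Luminescence proportional to viable cell number was captured at intervals during 40 h compound exposure at 37 C.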

[3] = qHTS RealTime-Glo MT Cell Viability Assay in HepG2 cells - 32 hour (AID 1224877); also: nearly all actives have a fitted effect of over 55% in size
Summary of the method: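 qHTS, HepG2, 600 cells/well, RealTime-Glo (NanoLuc + prosubstrate) added with cells; 5 h preincubation; DMSO compound addition; 37 C; luminescence at 0/8/16/24/32/40 h.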

[4] = A CellTox Green Cytotoxicity Assay to monitor cytotoxicity in HepG2 cells - 40 hour (AID 1224879); also: nearly all actives have a fitted effect of over 40% in size
Summary of the method: (§1)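 Nonlytic assay: viable cells exclude the dye, so fluorescence scales with cell death. HepG2 at 600 cells/well, compounds added after 5 h, signal read across 40 h.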

[5] = A CellTox Green Cytotoxicity Assay to monitor cytotoxicity in HEK293 cells - 40 hour (AID 1224871); also: nearly all actives have a fitted effect of over 45% in size
Summary of the method: (§2)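 Seeding of HEK293 cells together with cytotoxicity dye preceded a 5 h incubation at 37 C/5% CO2. Test compounds in DMSO were then added and fluorescence monitored across 40 h.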

[6] = qHTS RealTime-Glo MT Cell Viability Assay in HepG2 cells - 8 hour (AID 1224873); also: nearly all actives have a fitted effect of over 55% in size
Summary of the method: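 Real-time viability: cells seeded at 600 per well together with NanoLuc and cell-permeant prosubstrate, compounds added after 5 h incubation. Luminescence tracked at 0, 8, 16, 24, 32 and 40 h of exposure.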

[7] = A CellTox Green Cytotoxicity Assay to monitor cytotoxicity in HEK293 cells - 24 hour (AID 1224875); also: nearly all actives have a fitted effect of over 45% in size
Summary of the method: as §2

[8] = A CellTox Green Cytotoxicity Assay to monitor cytotoxicity in HepG2 cells - 16 hour (AID 1224876); also: nearly all actives have a fitted effect of over 45% in size
Summary of the method: as §1

[9] = A CellTox Green Cytotoxicity Assay to monitor cytotoxicity in HepG2 cells - 24 hour (AID 1224878); also: nearly all actives have a fitted effect of over 45% in size
Summary of the method: as §1
% is scaled to controls: 0 for no effect and ±100 for the full control effect; potency is read from the fitted curve at half-maximal effect.

CC(=O)NC1(c2cccc(F)c2)CCN(CC[C@@]2(c3ccc(Cl)c(Cl)c3)CN(c3ccccc3)C(=O)CO2)CC1
active: Potency [1] 17.4 µM | Potency [2] 17.4 µM | Potency [3] 43.8 µM | Potency [4] 43.8 µM

O=C1Cc2ccccc2N1c1c(Cl)cccc1Cl
inactive: Potency [5] | Potency [6] | Potency [7] | Potency [8] | Potency [3]
active: Potency [2] 21.9 µM

CCCCCCCCCCC(=O)O
inactive: Potency [1] | Potency [6] | max response [2] 3.53% | Potency [7] | Potency [8] | Potency [3] | Potency [9] | Potency [4]

OCCN1CCN(CCCN2c3ccccc3Sc3ccc(Cl)cc32)CC1
active: Potency [1] 23.9 µM | Potency [6] 23.9 µM | Potency [8] 21.3 µM | Potency [3] 23.9 µM | Potency [9] 15.1 µM | Potency [4] 19 µM

O=C=Nc1cccc(C(F)(F)F)c1
inactive: Potency [1] | Potency [6] | Potency [8] | Potency [3] | Potency [9] | Potency [4]

COc1ccccc1N1CCN(CC(O)COc2cccc3ccccc23)CC1 (stereo not drawn)
inactive: Potency [5] | Potency [6] | Potency [7]
active: Potency [4] 30.1 µM

C=CC(=O)OCC1CC2CC1C1CCC(COC(=O)C=C)C21 (stereo not drawn)
inactive: Potency [8]
active: Potency [5] 49 µM | Potency [7] 49 µM | Potency [9] 49 µM | Potency [4] 38.9 µM

CC(=O)Nc1cc(S(=O)(=O)O)cc2cc(S(=O)(=O)O)c(N=Nc3ccccc3)c(O)c12
inactive: Potency [1] | Potency [6] | max response [2] -17.9% | Potency [7] | Potency [8] | Potency [3] | Potency [9] | Potency [4]

CN1CCCC(n2nc(Cc3ccc(Cl)cc3)c3ccccc3c2=O)CC1 (stereo not drawn)
inactive: Potency [6]
active: Potency [1] 7.56 µM | Potency [2] 9.52 µM | Potency [8] 26.8 µM | Potency [9] 23.9 µM | Potency [4] 23.9 µM

O=C(O)c1cccc(-c2noc(-c3ccccc3F)n2)c1
inactive: Potency [1] | Potency [6] | Potency [7] | Potency [8] | Potency [3] | Potency [9] | Potency [4]

COc1ccccc1NC(=O)c1cc2ccccc2cc1O
inactive: Potency [5] | Potency [7] | Potency [8] | Potency [9]
active: Potency [1] 24.5 µM

CCC1CO1 (stereo not drawn)
inactive: Potency [1] | Potency [6] | max response [2] 4.39% | Potency [7] | Potency [8] | Potency [3] | Potency [9] | Potency [4]
